Compound activity from PubChem.
TRHR PAM: TRH receptor (human) allosteric enhancement; TRHR cells, fluo-8 calcium fluorescence, EC20 TRH enhancement; P34981; enhancement, % at 2 µM; 0.66% of 360,000 active; in the data active = enhancement above about 30%
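Enhancer read-out: after compound pinning and an initial kinetic agonist-mode read, an EC20 of TRH (10 nM final) was injected and fluo-8 calcium signal (Ex 480/Em 530) followed at 1 s/cycle for 100 cycles in TRHR-expressing cells.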
TRPV1 agonist: activates the human vanilloid receptor TRPV1. activation, % at 8.33 µM. TRPV1-expressing cells, Fluo-8 calcium influx, agonist mode. 0.19% of 320,000 active; in the data active = activation above about 80%; inconclusive = between about 30% and that limit
Target sequence (Q8NER1 whole entry, looked up): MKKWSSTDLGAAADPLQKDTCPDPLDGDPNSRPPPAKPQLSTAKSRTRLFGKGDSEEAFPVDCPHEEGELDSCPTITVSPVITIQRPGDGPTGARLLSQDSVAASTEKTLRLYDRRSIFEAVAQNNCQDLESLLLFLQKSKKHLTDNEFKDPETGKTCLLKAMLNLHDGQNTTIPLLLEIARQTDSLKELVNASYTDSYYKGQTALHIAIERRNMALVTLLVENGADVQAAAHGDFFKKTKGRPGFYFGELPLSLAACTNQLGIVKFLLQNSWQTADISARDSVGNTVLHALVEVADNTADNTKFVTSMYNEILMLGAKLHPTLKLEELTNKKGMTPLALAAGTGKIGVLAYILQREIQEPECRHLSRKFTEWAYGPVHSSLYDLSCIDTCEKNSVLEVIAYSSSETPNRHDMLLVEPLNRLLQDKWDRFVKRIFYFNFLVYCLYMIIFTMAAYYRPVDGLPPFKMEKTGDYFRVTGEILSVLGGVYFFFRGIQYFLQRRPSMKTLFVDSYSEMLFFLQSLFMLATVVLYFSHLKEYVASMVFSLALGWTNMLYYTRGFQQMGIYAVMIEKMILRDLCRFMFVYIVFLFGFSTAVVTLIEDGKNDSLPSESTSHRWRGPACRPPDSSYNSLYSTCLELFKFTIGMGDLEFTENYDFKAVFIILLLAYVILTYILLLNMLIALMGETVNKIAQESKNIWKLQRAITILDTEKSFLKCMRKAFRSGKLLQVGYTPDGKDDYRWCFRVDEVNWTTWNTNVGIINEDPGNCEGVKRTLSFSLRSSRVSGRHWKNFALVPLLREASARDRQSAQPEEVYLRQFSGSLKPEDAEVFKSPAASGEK
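Cells expressing TRPV1 were dye-loaded with Fluo-8 and read kinetically: 10 s baseline, 3 min after compound (agonist portion), then 2 min after EC20 capsaicin (allosteric enhancer portion). Calcium-bound dye fluorescence at 480/520 nm.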
TRHR agonist: TRH receptor (human) agonism | AID 493084 | P34981 | 0.18% of 360,000 active | TRHR cells, calcium flux fluo-8, FDSS agonist mode | activation, % at 2 µM; in the data active = activation above about 30%
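TRHR-expressing cells loaded with fluo-8 calcium dye; 23 nL library compound pin-transferred, kinetic FDSS fluorescence (Ex 480/Em 530) recorded about 180 s for agonist-induced calcium release, before a 10 nM TRH EC20 addition for potentiator mode.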
TRPML1 blocker: blocks the human TRPML1 channel | Q9GZU1 | TRPML1-inducible cells, Ca2+ dye fluorescence, FDSS; hits give low values; inhibition of EC80 agonist-evoked calcium signal | activity change, negative = inhibition, % (no concentration beside the values) | 0.02% of 390,000 active | AID 624415; in the data active = activity change below about -50%; inconclusive = between about -30% and that limit;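 note: stimulus is agonist 54-4 at its EC80 concentration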
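Calcium fluorescence in TRPML1-DL cells induced overnight with Tet: a 110 s read after compound pin addition, then a 110 s antagonist read after challenge with 54-4 at 4 uM final (EC80).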
TRPML1 agonist: human mucolipin-1 channel agonism | Q9GZU1 | TRPML1-expressing cells, Ca2+ dye fluorescence, FDSS | activation, % (concentration not given with the values) | 0.12% of 410,000 active | AID 624414; in the data active = activation above about 50%; inconclusive = mostly about 30% to 49%
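TRPML1-DL cells, Tet-induced overnight (~16 h, 37 degrees C), loaded 45-90 min at room temperature with Ca8 no-wash calcium dye plus quencher. FDSS fluorescence: 10 s baseline, compound pin-transfer, 110 s agonist read, then EC80 54-4 (4uM final) and 110 s antagonist read.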
TRPV1 PAM: potentiators of human vanilloid receptor 1 (TRPV1); potentiation, % at 8.33 µM; 0.02% of 320,000 active; TRPV1-expressing cells, Fluo-8 calcium influx, capsaicin EC20 potentiation; in the data active = potentiation above about 80%; inconclusive = between about 30% and that limit
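TRPV1-expressing cells were cultured overnight at 35.5C and loaded with Fluo-8 calcium dye for 40 to 90 min at room temperature. After a 10 s baseline, compound was added and calcium influx was read kinetically for 3 min (ex 480/em 520 nm).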
Large screens that a line does not name were inactive. Most compounds without a hit are left out; they make up all but 0.99% or so of the library.

Cc1[nH]c(SCC(=O)Nc2cc(C(N)=O)cc(C(N)=O)c2)nc1Cc1ccccc1	none (no result: TRHR PAM, TRPV1 agonist, TRHR agonist, TRPV1 PAM)
COc1cc(/C=N/NC(N)=O)ccc1OC(=O)c1ccco1	none
CC(C)NC(=S)NC(c1ccccc1)(c1ccccc1)c1ccccc1	TRPV1 agonist inconclusive, TRPML1 agonist 70
CC(C)(C)C(=O)Nc1ccc2c(c1)C(=O)C(=O)c1ccccc1-2	none (no result: TRHR PAM, TRPV1 agonist, TRHR agonist, TRPML1 blocker, TRPV1 PAM)
COc1ccc(C(=O)Nc2cc3c4c(c2)CC(=O)N4CCC3)cc1	TRPML1 blocker inconclusive, TRPML1 agonist 55
COc1ccc(NC(=S)N(CCCN2CCC(C)CC2)Cc2cccs2)cc1	none
O=C(CCl)Nc1ccccc1C(=O)NCc1ccccc1	TRHR PAM 33.5
CS(=O)(=O)N(CC(=O)N1CCc2ccccc2C1)c1cccc([N+](=O)[O-])c1	TRHR PAM 32
COc1cccc(C(=O)Nc2ccc3ccccc3c2)c1	none
COc1cccc(NC(=O)Nc2cc(-c3cn4cccnc4n3)ccc2OC)c1	TRHR PAM 34.1 (no result: TRPV1 agonist, TRPV1 PAM)
O=c1[nH]c(CN2CCN(c3ccccn3)CC2)nc2c(Br)cc(Br)cc12	TRPV1 agonist inconclusive (no result: TRPML1 blocker, TRPML1 agonist)
C(=C\c1ccnc2ccccc12)/c1ccc2ccccc2n1	none (no result: TRHR PAM, TRPV1 agonist, TRHR agonist, TRPML1 blocker, TRPV1 PAM)
CC1CCN(S(=O)(=O)c2ccc(C(C)C)cc2)CC1	TRPML1 agonist 115
Cc1ccc(/C=C/c2nc3ccccc3[nH]2)cc1	none (no result: TRPV1 agonist, TRPV1 PAM)
CCN(CC(=O)NCc1ccc(F)cc1)C(=O)/C=C/c1ccco1	none
CC(C)(C)n1nnnc1C(c1ccccc1)N1CCN(c2c(Cl)cncc2Cl)CC1 (stereo not given)	TRPML1 agonist 52 (no result: TRHR PAM, TRPV1 agonist, TRHR agonist, TRPML1 blocker, TRPV1 PAM)
CCN(CC)S(=O)(=O)c1cc(NC(=O)c2ccc(Br)s2)ccc1C	TRPV1 agonist 83
COc1ccc(C(=O)Nc2ccc(C3(C#N)CCCC3)cc2)cc1	TRPV1 agonist 89
COC(=O)c1cc(Br)c(=O)n(CCN2CCCC2)c1	none
CC1SC(C)C(=O)N(CC(=O)NCc2ccc(F)cc2)C1=O (stereo not given)	TRHR PAM 39
COc1ccc(/C=N/NC(=O)CO/N=C(\C)c2cccs2)cc1	none
O=C(Nc1ccc(N2CCCC2)cc1)c1cccc(Cl)c1Cl	TRPV1 agonist 81
Cc1cc(C(=O)Cn2nnc3ccccc3c2=O)c(C)n1Cc1cccs1	TRHR PAM 32
Cc1cc(C(=O)CN2C(=O)c3ccccc3C2=O)c(C)n1Cc1cccs1	none
C/C(=N\NC(=S)NC(C)C)c1ccccc1	none (no result: TRPML1 blocker, TRPML1 agonist)
O=C(CSc1nnc(CNC(=O)c2ccc(F)cc2)o1)NCCc1ccccc1	none
Cc1ccc(NC(=O)C2CCN(S(=O)(=O)c3ccc(Cl)c(C(F)(F)F)c3)CC2)nc1	TRPML1 agonist 69
CN(C)c1ccc(/C=C/c2cc[n+](C)c3ccc4ccccc4c23)cc1	none (no result: TRHR PAM, TRPV1 agonist, TRHR agonist, TRPML1 blocker, TRPV1 PAM)
CC1CCN(c2ncnc3ccccc23)CC1	none
C/C(=N\OCC(=O)N/N=C/c1ccccc1)c1cccs1	TRHR PAM 35
COc1ccc(NC(=O)/C(C#N)=C\c2ccc(N3CCOCC3)o2)cc1	TRPV1 agonist inconclusive, TRHR agonist 75, TRPML1 agonist 65
CCOC(=O)CC1C(=O)NCCN1c1nc2ccc(C)cn2c(=O)c1/C=C1\SC(=S)N(CC(C)C)C1=O (stereo not given)	TRPV1 agonist inconclusive, TRHR agonist 63
Cc1ccccc1OCC(=O)NCC(=O)OCC(=O)c1ccc(Br)cc1	none (no result: TRHR PAM, TRPV1 agonist, TRHR agonist, TRPML1 blocker, TRPV1 PAM)
COc1ccc(C(=O)NCc2nnc(SCC(=O)NCCc3ccccc3)o2)cc1	TRHR PAM 36
CCCC(=O)OCC(=O)c1[nH]c(C)c(C(C)=O)c1C	none
COc1ccc(OC)c(CNc2ccc3c(c2)CCC3)c1	TRHR PAM 35
CC(C)CC(OC(=O)CNC(=O)c1ccccc1)C(=O)Nc1cc(C(F)(F)F)ccc1Cl (stereo not given)	none (no result: TRPV1 agonist, TRPML1 blocker, TRPML1 agonist, TRPV1 PAM)
CC(C)(C)OC(=O)n1cc(/C=N/NC(=O)c2ccco2)c2ccccc21	TRHR PAM 31, TRPV1 agonist inconclusive
COc1cc(/C=C2/SC(=S)N(Cc3ccccc3)C2=O)ccc1OCC(=O)O	none
CCOC(=O)CC1C(=O)NCCN1c1nc2ccc(C)cn2c(=O)c1/C=C1\SC(=S)N(C(C)CC)C1=O (stereo not given)	TRPV1 agonist 139, TRHR agonist 105 (no result: TRPML1 blocker, TRPML1 agonist)
Fc1ccc(CNC(=S)NCc2ccccc2)cc1	TRPV1 agonist 84
Cc1ccc2nc(NCCCN3CCOCC3)c(C=NCCCN3CCOCC3)c(=O)n2c1	TRHR PAM 32
S=C1NC2=C(CCCC2=C2SCCS2)C(c2ccccc2)N1 (stereo not given)	TRHR PAM 37
O=C(CNC(=O)c1ccc(Cl)cc1)OC(C(=O)Nc1cc(C(F)(F)F)ccc1Cl)c1ccccc1 (stereo not given)	none (no result: TRPV1 agonist, TRPML1 blocker, TRPML1 agonist, TRPV1 PAM)
Cn1c(NCc2ccccc2O)nc2ccccc21	none
N#C/C(=C/c1ccc(N2CCCCC2)o1)C(=O)Nc1ccc(Cl)cc1	TRPV1 agonist inconclusive, TRHR agonist 165, TRPML1 agonist 61
Cc1oc(-c2cccs2)nc1CS(=O)CC(=O)NCCc1ccccc1 (stereo not given)	TRPV1 agonist 87
C[C@H]1CN(S(=O)(=O)c2ccc3c(c2)OCCO3)CCN1S(=O)(=O)c1c(F)cccc1F	TRHR PAM 39 (no result: TRPV1 agonist, TRPML1 blocker, TRPML1 agonist, TRPV1 PAM)
